High-throughput results: PubChem BioAssay, National Center for Advancing Translational Sciences (NCATS)
D2 ag-1: HTS Assay for Allosteric Agonists of the Human D2 Dopamine Receptor: Primary Screen for Agonists; D(2) dopamine receptor (Homo sapiens), P14416; HEK293 T-REx D2 cells, calcium flux agonist mode; activation, % at 2 µM; 340,000 compounds, 0.53% hits; AID 485358, 2010;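 active means activation over 3 SD above normal in the single-dose calcium agonist read, cut at about 30% in these data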; further: 0% is about no effect
Target sequence (P14416 whole entry, looked up): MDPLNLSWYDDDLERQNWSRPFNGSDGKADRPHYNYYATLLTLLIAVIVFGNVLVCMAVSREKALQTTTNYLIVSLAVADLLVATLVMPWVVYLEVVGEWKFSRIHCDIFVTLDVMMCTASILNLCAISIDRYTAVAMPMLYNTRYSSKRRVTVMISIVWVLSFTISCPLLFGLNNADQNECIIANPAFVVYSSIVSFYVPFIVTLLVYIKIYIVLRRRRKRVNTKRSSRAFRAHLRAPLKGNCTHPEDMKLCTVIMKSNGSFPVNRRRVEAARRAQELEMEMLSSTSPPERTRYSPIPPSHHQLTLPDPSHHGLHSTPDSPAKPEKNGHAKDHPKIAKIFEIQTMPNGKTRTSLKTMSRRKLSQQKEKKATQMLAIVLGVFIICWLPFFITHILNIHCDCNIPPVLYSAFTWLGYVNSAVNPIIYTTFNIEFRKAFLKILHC
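Calcium-flux readout, 1 cycle/sec over 180 s following compound pin transfer, in inducible HEK293 Trex D2 cells (force-coupled); dopamine controls included. Positive calcium responses during this window marked compounds as potential agonists.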
D2 PAM-1: Beta-Arrestin HTS for Positive Allosteric Modulators of the Human D2 Dopamine Receptor: Potentiators; DiscoveRx D2 beta-arrestin cells, luminescence, 90 min; 100% = 57 uM dopamine signal; potentiation, % (no concentration beside the values); 360,000 compounds, 0.23% hits; AID 624464, 2012; in the data active means potentiation above about 50%
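D2 cells co-treated with compound plus 50 nM dopamine (EC20) for 90 min at 37 deg C to detect potentiation. Beta-arrestin recruitment was read as enzyme-fragment luminescence after 1 h at ambient temperature. Full response was set by 57 uM dopamine.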
D2 ag-2: Beta-Arrestin HTS for Positive Allosteric Modulators of the Human D2 Dopamine Receptor: Agonists; activation, % (concentration not given with the values); AID 624465, 2012; DiscoveRx PathHunter D2 beta-arrestin, luminescence, 90 min; 100% = 57 uM dopamine signal; 360,000 compounds, 0.084% hits; D(2) dopamine receptor (Homo sapiens), P14416; in the data active means activation above about 40%
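Agonist mode: compounds alone added to overnight-plated D2 PathHunter cells for 90 min at 37 C, with 57 uM final dopamine (EC100) defining full response. Beta-arrestin recruitment detected by chemiluminescent reagent, read after 1 h at ambient temperature.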
D2 antag: HTS Assay for Allosteric Antagonists of the Human D2 Dopamine Receptor: Primary Screen for Antagonists. HEK293 TREx D2 cells, calcium flux, dopamine EC80. inhibition, % at 10 µM. 340,000 compounds, 2% hits. AID 485344, 2010; in the data active means inhibition above about 30%; inactive means below that, where a call was filed; further: 0% is about no effect
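Tetracycline-induced HEK293 T-REx cells expressing D2 force-coupled to calcium signalling were dye-loaded, exposed to compound for 180 s, then challenged with an EC80 of dopamine; calcium flux was followed kinetically for a further 180 s.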
LDHA block: qHTS assay for inhibitors of human lactate dehydrogenase. L-lactate dehydrogenase A chain (Homo sapiens), P00338. purified LDHA, NADH/diaphorase-resazurin fluorescence; stronger effect = lower value. activity change, % (values are at about 110 or 230 µM). 480,000 compounds, 0.15% hits. AID 1347041, 2019; in the data active means activity change below about -30%;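 further: plate controls were DMSO wells for no effect and wells without enzyme for full effect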
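Enzyme activity of human lactate dehydrogenase 5 (2 nM; 0.06 mM NADH, 0.2 mM pyruvate, 5 min, RT) is measured via a resazurin/diaphorase fluorescence readout of residual NADH.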
D2 PAM-2: HTS Assay for Positive Allosteric Modulators of the Human D2 Dopamine Receptor: Primary Screen for Potentiators; HEK293 T-REx D2, calcium flux, EC20 dopamine potentiation; potentiation, % at 10 µM; 340,000 compounds, 0.34% hits; AID 485347, 2010;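 active means potentiation over 3 SD above the plate norm, cut at about 30% in these data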; further: 0% is about no effect
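Tetracycline-induced Hek293 Trex D2 cells, force-coupled to calcium, loaded with no-wash calcium dye. Compound added with 180 s kinetic read for agonism, then EC20 dopamine and a further 180 s read for potentiation.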
An asterisk follows results filed as active; u = inconclusive; x = no result shown; ! = not confirmed by another sample. Hits are enriched below; roughly 2.1% of the tested compounds scored in any of these assays.

SMILES	D2 ag-1	D2 PAM-1	D2 ag-2	D2 antag	LDHA block	D2 PAM-2
O=C(NCc1ccco1)C1CCCN1C(=O)Nc1cccc(Cl)c1 (stereo not drawn)	-2	4	-3	56*	1	-10
OC(CNCc1ccccc1)Cn1ccc2ccccc21 (stereo not drawn)	0	-8	-5	-5	-6	-11
COc1ccc(OC)c(N2CC(O)(c3cccs3)[N+]3=C2SCCC3)c1 (stereo not drawn)	4	-48	-4	40*	-4	-25
C=C(C)CSc1nc2c(c(=O)[nH]c(=O)n2C)n1CCC(C)C	-1	-3	-2	-4	-3	34*
Cc1nn(-c2ccccc2)c(C)c1C(=O)OCC(=O)N(C)C1CCS(=O)(=O)C1 (stereo not drawn)	1	-2	-1	38*	2	0
O=S(=O)(Nc1ccc(-c2cn3ccsc3n2)cc1)c1ccccc1	x	x	x	x	12	x
CCN(CC)C(=O)C1CC(c2ccc(OC)cc2)=NO1 (stereo not drawn)	-1	-20	-2	31*	-3	9
Cc1cccc(NS(=O)(=O)c2ccccc2)n1	0	-2	-2	31*	-9	7
C=CCn1c(SCC(=O)Nc2sccc2C#N)nc2sc(C)c(C)c2c1=O	1	-12	1	32*	-4	-1
COc1ccc(CN(C)C(=O)C2CSC3(C)CCC(=O)N23)cc1 (stereo not drawn)	0	10	-2	8	-6	-2
COCC(C)Nc1ncnc2c1c(-c1ccccc1)cn2-c1cccc(C(F)(F)F)c1 (stereo not drawn)	x	x	x	x	8	x
Cc1nn(-c2ccccc2)c(Cl)c1/C=N/N1CCN(c2ccccn2)CC1	-1	-6	-1	3	-4	-11
CCCN1CCN(c2cc(C(=O)O)c3cc(NC(=O)C(C)C)ccc3n2)CC1	x	x	x	x	26	x
CC1CCN(C(=O)CSc2n[nH]c(-c3cc(Br)ccc3O)n2)CC1	x	x	x	x	-14	x
CCCCOC(=O)C1=C(C)NC(=O)NC1c1ccc([N+](=O)[O-])s1 (stereo not drawn)	2	58*	2	5	-4	5
Nc1cc(N)nc(SCCC(=O)Nc2ccccc2F)n1	x	x	x	x	-24	x
COc1cc(CNCCCN2CCOCC2)cc(Br)c1OCC(=O)N1CCCCC1	0	-5	-3	32*	-3	8
COC(=O)c1ccc(C(=O)OC)c(NC(=O)CN2CCN(c3ccccc3)CC2)c1	0	-16	-3	-35	-7	7
Cc1ccc(S(=O)(=O)N(C)C)cc1NC(=O)C1CCCC1	1	-27	-11	-9	-1	-11
O=S(=O)(NCCN1CCCC1)c1cccc2cccnc12	1	-6	-2	-10	-4	0
CCn1nc(C(=O)OC/C(O)=C(\C#N)c2nc3ccccc3[nH]2)c2ccccc2c1=O	x	x	x	x	19	x
CCc1ccc(-c2cc(C)no2)cc1S(=O)(=O)NCCN1CCC(C)CC1	0	-38	-4	6	-1	-17
CCOc1ccc(Cc2onc3c2C(=O)CC(C)(C)C3)cc1OCC	-1	3	1	1	-11	38*
CC(=O)NNC(=S)NC(=O)C(c1ccccc1)c1ccccc1	2	-8	1	9	-5	-1
CSC(=Nc1cccc([N+](=O)[O-])c1)SC	x	x	x	x	-2	x
SMILES	D2 ag-1	D2 PAM-1	D2 ag-2	D2 antag	LDHA block	D2 PAM-2
CN(C)c1ccc(O)c2c1CC1CC3[C@@H](N(C)C)C(=O)C(C(N)=O)C(=O)[C@]3(O)C(=O)C1C2=O (stereo partly drawn)	x	61*	u	x	6	x
CSc1ccccc1NC(=O)CNCCCN1CCOCC1	1	-6	1	8	-36*	-8
CCCCn1c(SCC(=O)c2ccc(O)cc2O)nc2cc(S(N)(=O)=O)ccc21	1	-5	-3	32*	-1	-5
CCc1noc(C)c1C(=O)NNC(=O)c1cc(OC)c(OC)c(OC)c1	0	-6	1	-10	-6	-1
CCOc1ccccc1CN1CCC(N2CCOCC2)CC1	1	-11	-6	-4	-31*	-12
O=C(O)/C=C/C(=O)c1ccc(F)cc1	x	x	x	x	-3	x
O=C(CCc1c[nH]c2ccccc12)NCc1ccncc1	-1	-5	-5	5	-32*!	20
CC1N(O)C(C)(C)C(c2ccc(Cl)cc2)=[N+]1[O-] (stereo not drawn)	x	x	x	x	0	x
Cc1nc(N2CCOCC2)[nH]c(=O)c1C(O)C(Cl)(Cl)Cl (stereo not drawn)	1	-8	-4	48*	-4	-4
CCCC(=O)Nc1ccc2nc(SCC(=O)Nc3nccs3)sc2c1	0	-21	1	8	-35*	-11
CC1=C(c2ccc(C)c(C)c2)S(=O)(=O)N(CC(=O)NCc2ccc3c(c2)OCO3)C1=O	x	x	x	x	24	x
CCc1ccccc1NC(=O)N1CCCC(CCC(=O)N(C)CCc2ccccn2)C1 (stereo not drawn)	-1	-4	-2	33*	-2	-8
CCOC(=O)C(NC(=O)c1cc2ccccc2o1)C(=O)OCC	x	x	x	x	-1	x
O=C(CN1CCSC1=O)N1CCN(S(=O)(=O)c2ccccc2)CC1	0	-4	-2	37*	-2	-2
Cc1ccc(NC(=O)c2ccc3c(c2)OCCO3)cc1S(=O)(=O)Nc1cccc(Cl)c1	1	7	2	31*	0	-4
Cc1ccccc1OCC(=O)N/N=C/c1cccc(Oc2ccc([N+](=O)[O-])cc2[N+](=O)[O-])c1	0	55*	12	-9	1	-4
COCCn1c(CSCc2ccc(Cl)cc2Cl)n[nH]c1=S	x	x	x	x	4	x
CCCc1cc(=O)[nH]c(SCC(=O)NC(=O)NC2CCCC2)n1	1	-14	1	32*	-3	-14
Nc1cc(N)nc(SCCc2ccccc2)n1	1	1	2	47*	-9	-1
